“And” between values parts separate entries of the source, which are not always exact repeats. Equal values may be shown once.
Each compound was assayed on TDF (assay: H1.0 immunofluorescence intensity relative to DMSO (% of DMSO); higher = stronger H1.0 induction, active = 120 or more). Settings: concentration: 10 µM; 24 h.
Method in brief: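 Compounds were applied at 10 µM for 24 h at 37 °C, in triplicate, to HCC1569 and TDF cells. The cells were then fixed and stained for H1.0, and nuclei were counterstained with DAPI. Nuclear H1.0 intensity or cell number is reported relative to the plate control as a percent, taking the median of replicates. Smoothing for positional effects was applied to HCC1569 values only.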
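Note: TDF is a line of transformed human dermal fibroblasts of mesenchymal origin.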

H1.0 immunofluorescence intensity, active:
COc1ccc(-c2cc(C(O)C3CCCCN3)c3ccccc3n2)cc1.Cl.Cl (stereo not given) 169
CCC1(O)CC2CN(CCc3c([nH]c4ccccc34)C(C(=O)OC)(c3cc4c(cc3OC)N(C)C3C(O)(C(=O)OC)C(OC(C)=O)C5(CC)C=CCN6CCC43C65)C2)C1.O=S(=O)(O)O (stereo not given) [Vinblastine sulfate] 156
COc1c(OCCCCN2CCN(C)CC2)cc(O)c2c(=O)cc(-c3ccccc3)oc12 133
Cc1ccc(S(=O)(=O)N2c3ccccc3Oc3ccccc32)cc1 [10-[(4-methylphenyl)sulfonyl]-10H-phenoxazine] 161

H1.0 immunofluorescence intensity, inactive:
NC(=O)c1cnccn1 [Pyrazinecarboxamide] 94.2
O=S(=O)(NCc1ccccn1)c1ccc(Br)c2ccccc12 [4-bromo-N-(2-pyridinylmethyl)-1-naphthalenesulfonamide] 96.2
COc1cc(OC)cc(-c2cc3cnc(N)nc3nc2NC(=O)NC(C)(C)C)c1 101
Br.C=CCN1CCc2c(cc(O)c(O)c2Br)C(c2ccccc2)C1 (stereo not drawn) [R(+)-6-Bromo-APB hydrobromide] 89.7
Nc1nc(OCc2cc(Br)cs2)c2[nH]cnc2n1 [6-[(4-bromo-2-thienyl)methoxy]-1H-purin-2-amine] 97.7
COC1C(OC(N)=O)C(O)C(Oc2ccc3c(O)c(NC(=O)c4ccc(O)c(CC=C(C)C)c4)c(=O)oc3c2C)OC1(C)C.[Na+] (stereo not given) [Novobiocin.Na] 95.7
CNC1C(OC2OC(CO)C(N)C(O)C2O)OC2CC(N)C(OC3C(N)CC(N)C(O)C3O)OC2C1O (stereo not given) [Apramycin] 98.5
CCc1nn(CCCN2CCN(c3cccc(Cl)c3)CC2)c(=O)n1CCOc1ccccc1 [Nefazodone] 95.5
COc1cc(NS(=O)(=O)c2ccc(N)cc2)nc(OC)n1 [Sulfadimethoxine] 96.7
O=C(Nc1cc(Cl)cc2c1[nH]c1cnccc12)c1cccnc1 [IKK Inhibitor X] 101
O=C(O)COc1ccc(C(=O)c2cccs2)c(Cl)c1Cl [[2,3-dichloro-4-(2-thienylcarbonyl)phenoxy]acetic acid] 95.1
Cl.O.O.c1ccc2c(c1)CN1CCCC1=N2 [Desoxypeganine] 89.6
Cc1ccc(C(=O)c2cc(O)c(O)c([N+](=O)[O-])c2)cc1 [Tolcapone] 93.3
CC1=C(C)C(=O)C(CCCCC#CCCCC#CCO)=C(C)C1=O 104
COc1ccc(CCNCC(O)c2ccc(O)cc2)cc1OC (stereo not drawn) [R(-)-Denopamine] 93.5
C=C(C)C1CC=C(C(=O)O)CC1 (single isomer, unassigned; (-)) [(-)-Perillic acid] 95.9
COc1ccc(-c2ccc(N)[n+](CCCC(=O)O)n2)cc1.[Br-] 96.2
Oc1cccc(-c2nc(N3CCOCC3)c3oc4ncccc4c3n2)c1 88
CC(C)C(CO)Nc1nc(Nc2ccc(C(=O)O)c(Cl)c2)c2ncn(C(C)C)c2n1 (stereo not given) [Purvalanol B] 93.1
CC1CC=CC=CC=CC=CC(OC2OC(C)C(O)C(N)C2O)CC2OC(O)(CC(O)CC3OC3C=CC(=O)O1)CC(O)C2C(=O)O (stereo not given) [Pimaricin] 94.9
COc1ccc2c(c1OC)C(=O)OC2C1c2c(cc3c(c2OC)OCO3)CCN1C.Cl (stereo not given) [Noscapine hydrchloride] 97.1
Cn1cnc([N+](=O)[O-])c1Sc1ncnc2nc[nH]c12 [Azathioprine] 94.9
O=C1NC(=O)C(c2cn(CCCn3ccnc3)c3ccccc23)=C1Nc1ccccc1 [PKCb Inhibitor] 87.7
CCCCCCCCC=CCCCCCCCC(=O)NCCO [N-Oleoylethanolamine] 98.4
Cc1cc(N)c2ccccc2[n+]1CCCCCCCCCC[n+]1c(C)cc(N)c2ccccc21.[Cl-].[Cl-] [Dequalinium dichloride] 102
CCCCCC(O)c1cccc(OCc2ccc3ccccc3n2)c1 (stereo not given) 104 and 91.2
CC(=O)CCCCn1c(=O)c2c(ncn2C)n(C)c1=O [Pentoxifylline] 92.8
C=CCn1c(=O)c2c(nc(-c3ccc(S(=O)(=O)O)cc3)n2C)n(C)c1=O [1-Allyl-3,7-dimethyl-8-p-sulfophenylxanthine] 99.2
CC1=C(CC(=O)O)c2cc(F)ccc2C1=Cc1ccc(S(C)=O)cc1 (stereo not given) [Sulindac] 95
CCc1cccc2c3c([nH]c12)C(CC)(CC(=O)O)OCC3 (stereo not given) [Etodolac] 97
NNCCc1ccccc1.O=S(=O)(O)O [Phenelzine sulfate] 95.3
C=CCc1ccc(O)c(-c2cc(CC=C)ccc2O)c1 [Magnolol] 91.7
CCCOC(=O)c1cc(O)c(O)c(O)c1 [N-Propyl gallate] 100
CCC(C)C(=O)OC1CC(C)C=C2C=CC(C)C(CCC3CC(O)CC(=O)O3)C21 (stereo not given) [Lovastatin] 119
O=C(CCN1CCN(C(=O)OCc2cc(Cl)cc(Cl)c2)CC1)c1ccc2[nH]c(=O)oc2c1 87.1
CCC(C)C(=O)OC1CC(O)C=C2C=CC(C)C(CCC3CC(O)CC(=O)O3)C21 (stereo not given) [Pravastatin Lactone] 91.6

From the supplement of paper PMC7156485
